Data published in paper PMC9911399, “Two distinct binding modes provide the RNA-binding protein RbFox with extraordinary sequence specificity”.
Where a chain is given by its changes, count along the chain named. The full ranking holds about 16,000 sequences; the median of “ka relative to ugcaugu” is about 0.096, and the highest 2% start at about 0.35. The list comes from a sample in which the highest values are over-represented; it also holds similar and randomly drawn sequences.

T1: RBFOX1 RRM RbFoxmut (Fox-RRM*) (Homo sapiens, UniProt Q9NWB1 109-208, R118D;E147R;N151S;E152T)
T1 sequence: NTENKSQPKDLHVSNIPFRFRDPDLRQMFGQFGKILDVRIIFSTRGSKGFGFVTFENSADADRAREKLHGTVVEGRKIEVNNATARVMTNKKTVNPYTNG

B1: UUAAUGA (DNA:RNA)
RNA: GGGAGACCGGAAUUCAGAUUGUCCUUAAUGAUUAAAUCCCGUCGUAGCCACCA
DNA 1: CAATCTGAATTCCGGTCTCCC
DNA 2: TGGTGGCTACGACGGGATT
B2: CUGGUAA (DNA:RNA)
RNA: B1 RNA with U25C, A27G, A28G, G30A
DNA 1: CAATCTGAATTCCGGTCTCCC
DNA 2: TGGTGGCTACGACGGGATT
B3: AAGAUCU (DNA:RNA)
RNA: B1 RNA with U25A, U26A, A27G, G30C, A31U
DNA 1: CAATCTGAATTCCGGTCTCCC
DNA 2: TGGTGGCTACGACGGGATT
B4: AAAUCAC (DNA:RNA)
RNA: B1 RNA with U25A, U26A, A28U, U29C, G30A, A31C
DNA 1: CAATCTGAATTCCGGTCTCCC
DNA 2: TGGTGGCTACGACGGGATT
B5: GCGUAUG (DNA:RNA)
RNA: GGGAGACCGGAAUUCAGAUUGUCCGCGUAUGUUAAAUCCCGUCGUAGCCACCA
DNA 1: CAATCTGAATTCCGGTCTCCC
DNA 2: TGGTGGCTACGACGGGATT
B6: GCGUUUG (DNA:RNA)
RNA: B5 RNA with A29U
DNA 1: CAATCTGAATTCCGGTCTCCC
DNA 2: TGGTGGCTACGACGGGATT
B7: UUAUGCG (DNA:RNA)
RNA: B1 RNA with A28U, U29G, G30C, A31G
DNA 1: CAATCTGAATTCCGGTCTCCC
DNA 2: TGGTGGCTACGACGGGATT
B8: GUAUGCG (DNA:RNA)
RNA: B5 RNA with C26U, G27A, A29G, U30C
DNA 1: CAATCTGAATTCCGGTCTCCC
DNA 2: TGGTGGCTACGACGGGATT
B9: GUAUGCC (DNA:RNA)
RNA: B5 RNA with C26U, G27A, A29G, U30C, G31C
DNA 1: CAATCTGAATTCCGGTCTCCC
DNA 2: TGGTGGCTACGACGGGATT
B10: GCGUCCG (DNA:RNA)
RNA: B5 RNA with A29C, U30C
DNA 1: CAATCTGAATTCCGGTCTCCC
DNA 2: TGGTGGCTACGACGGGATT
B11: GCGUCGU (DNA:RNA)
RNA: B5 RNA with A29C, U30G, G31U
DNA 1: CAATCTGAATTCCGGTCTCCC
DNA 2: TGGTGGCTACGACGGGATT
B12: GUAUGUC (DNA:RNA)
RNA: B5 RNA with C26U, G27A, A29G, G31C
DNA 1: CAATCTGAATTCCGGTCTCCC
DNA 2: TGGTGGCTACGACGGGATT
B13: CGCGUCG (DNA:RNA)
RNA: B5 RNA with G25C, C26G, G27C, U28G, A29U, U30C
DNA 1: CAATCTGAATTCCGGTCTCCC
DNA 2: TGGTGGCTACGACGGGATT
B14: GGUCGGG (DNA:RNA)
RNA: B5 RNA with C26G, G27U, U28C, A29G, U30G
DNA 1: CAATCTGAATTCCGGTCTCCC
DNA 2: TGGTGGCTACGACGGGATT
B15: GGGACGG (DNA:RNA)
RNA: B5 RNA with C26G, U28A, A29C, U30G
DNA 1: CAATCTGAATTCCGGTCTCCC
DNA 2: TGGTGGCTACGACGGGATT
B16: CGGUUUG (DNA:RNA)
RNA: B5 RNA with G25C, C26G, A29U
DNA 1: CAATCTGAATTCCGGTCTCCC
DNA 2: TGGTGGCTACGACGGGATT
B17: GGUUUUU (DNA:RNA)
RNA: B5 RNA with C26G, G27U, A29U, G31U
DNA 1: CAATCTGAATTCCGGTCTCCC
DNA 2: TGGTGGCTACGACGGGATT
B18: GUCCGGU (DNA:RNA)
RNA: B1 RNA with U25G, A27C, A28C, U29G, A31U
DNA 1: CAATCTGAATTCCGGTCTCCC
DNA 2: TGGTGGCTACGACGGGATT
B19: GGUUUGU (DNA:RNA)
RNA: B5 RNA with C26G, G27U, A29U, U30G, G31U
DNA 1: CAATCTGAATTCCGGTCTCCC
DNA 2: TGGTGGCTACGACGGGATT
B20: GGUUUGG (DNA:RNA)
RNA: B5 RNA with C26G, G27U, A29U, U30G
DNA 1: CAATCTGAATTCCGGTCTCCC
DNA 2: TGGTGGCTACGACGGGATT
B21: GGUUUUG (DNA:RNA)
RNA: B5 RNA with C26G, G27U, A29U
DNA 1: CAATCTGAATTCCGGTCTCCC
DNA 2: TGGTGGCTACGACGGGATT
B22: UACCCGA (DNA:RNA)
RNA: B1 RNA with U26A, A27C, A28C, U29C
DNA 1: CAATCTGAATTCCGGTCTCCC
DNA 2: TGGTGGCTACGACGGGATT
B23: GGUCCCA (DNA:RNA)
RNA: B5 RNA with C26G, G27U, U28C, A29C, U30C, G31A
DNA 1: CAATCTGAATTCCGGTCTCCC
DNA 2: TGGTGGCTACGACGGGATT
B24: GGAGCAG (DNA:RNA)
RNA: B5 RNA with C26G, G27A, U28G, A29C, U30A
DNA 1: CAATCTGAATTCCGGTCTCCC
DNA 2: TGGTGGCTACGACGGGATT
B25: GAAUGCU (DNA:RNA)
RNA: B5 RNA with C26A, G27A, A29G, U30C, G31U
DNA 1: CAATCTGAATTCCGGTCTCCC
DNA 2: TGGTGGCTACGACGGGATT
B26: GAUGCUU (DNA:RNA)
RNA: B5 RNA with C26A, G27U, U28G, A29C, G31U
DNA 1: CAATCTGAATTCCGGTCTCCC
DNA 2: TGGTGGCTACGACGGGATT
B27: GGAAUGC (DNA:RNA)
RNA: B1 RNA with U25G, U26G, A31C
DNA 1: CAATCTGAATTCCGGTCTCCC
DNA 2: TGGTGGCTACGACGGGATT
B28: UUAAUGC (DNA:RNA)
RNA: B1 RNA with A31C
DNA 1: CAATCTGAATTCCGGTCTCCC
DNA 2: TGGTGGCTACGACGGGATT
B29: GUAAUGC (DNA:RNA)
RNA: B1 RNA with U25G, A31C
DNA 1: CAATCTGAATTCCGGTCTCCC
DNA 2: TGGTGGCTACGACGGGATT
B30: GAUUGCU (DNA:RNA)
RNA: B5 RNA with C26A, G27U, A29G, U30C, G31U
DNA 1: CAATCTGAATTCCGGTCTCCC
DNA 2: TGGTGGCTACGACGGGATT
B31: GAAUUGC (DNA:RNA)
RNA: B1 RNA with U25G, U26A, A28U, A31C
DNA 1: CAATCTGAATTCCGGTCTCCC
DNA 2: TGGTGGCTACGACGGGATT
B32: GAAAUGC (DNA:RNA)
RNA: B1 RNA with U25G, U26A, A31C
DNA 1: CAATCTGAATTCCGGTCTCCC
DNA 2: TGGTGGCTACGACGGGATT
B33: CGAAUGC (DNA:RNA)
RNA: B1 RNA with U25C, U26G, A31C
DNA 1: CAATCTGAATTCCGGTCTCCC
DNA 2: TGGTGGCTACGACGGGATT
B34: UAAAUGC (DNA:RNA)
RNA: B1 RNA with U26A, A31C
DNA 1: CAATCTGAATTCCGGTCTCCC
DNA 2: TGGTGGCTACGACGGGATT
B35: GCAAUGC (DNA:RNA)
RNA: B1 RNA with U25G, U26C, A31C
DNA 1: CAATCTGAATTCCGGTCTCCC
DNA 2: TGGTGGCTACGACGGGATT
B36: UGAAUGC (DNA:RNA)
RNA: B1 RNA with U26G, A31C
DNA 1: CAATCTGAATTCCGGTCTCCC
DNA 2: TGGTGGCTACGACGGGATT

What follows are binders tested against T1, RBFOX1 RRM RbFoxmut (Fox-RRM*) (assay: EMSA; HiTS-Eq, 1 nM pool, 10 min; buffer printed only for the single-RNA assays: 10 mM Tris pH 7.5, 150 mM NaCl, 3.4 mM EDTA, 0.001% NP-40, 30 C). Settings: tags: His6 N-terminal (pET28a); label: 5' 32P.
Outline: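 Purified RbFox RRM (wild type or mutant) was equilibrated for 10 min in 50 µL with 1 nM of a 5′-radiolabelled pool of RNA with 7 randomized nucleotides, its flanks annealed to DNA oligonucleotides, across increasing protein concentrations. Free RNA was separated by 8% native PAGE, excised, reverse-transcribed, PCR-barcoded and sequenced on an Illumina HiSeq 2500. Relative association constants came from read-count changes of each variant against the control reaction, normalised to the cognate motif.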

In order of rising binding signal:
1. B23  0.0504 KA relative to UGCAUGU
2. B35  0.0545 KA relative to UGCAUGU
3. B17  0.056 KA relative to UGCAUGU
4. B14  0.0602 KA relative to UGCAUGU
5. B4  0.0617 KA relative to UGCAUGU
6. B3  0.0643 KA relative to UGCAUGU
7. B22  0.066 KA relative to UGCAUGU
8. B34  0.0677 KA relative to UGCAUGU
9. B1  0.0717 KA relative to UGCAUGU
10. B32  0.072 KA relative to UGCAUGU
11. B24  0.0829 KA relative to UGCAUGU
12. B26  0.0831 KA relative to UGCAUGU
13. B15  0.0996 KA relative to UGCAUGU
14. B13  0.101 KA relative to UGCAUGU
15. B28  0.118 KA relative to UGCAUGU
16. B31  0.119 KA relative to UGCAUGU
17. B2  0.121 KA relative to UGCAUGU
18. B29  0.127 KA relative to UGCAUGU
19. B11  0.129 KA relative to UGCAUGU
20. B7  0.13 KA relative to UGCAUGU
21. B18  0.132 KA relative to UGCAUGU
22. B10  0.135 KA relative to UGCAUGU
23. B30  0.141 KA relative to UGCAUGU
24. B21  0.191 KA relative to UGCAUGU
25. B20  0.277 KA relative to UGCAUGU
26. B9  0.278 KA relative to UGCAUGU
27. B12  0.334 KA relative to UGCAUGU
28. B19  0.366 KA relative to UGCAUGU
29. B6  0.403 KA relative to UGCAUGU
30. B8  0.468 KA relative to UGCAUGU
31. B36  0.485 KA relative to UGCAUGU
32. B16  0.633 KA relative to UGCAUGU
33. B25  0.634 KA relative to UGCAUGU
34. B27  0.686 KA relative to UGCAUGU
35. B33  0.856 KA relative to UGCAUGU
36. B5  0.876 KA relative to UGCAUGU
